Experimental data as given in PubChem BioAssay (NCATS).
Inconclusive results are not listed. Active and inactive are the calls of the source. Calls follow the shape of the dose curve; as a rule, active = well fitted curve in the direction sought with a large enough effect; inconclusive = small, poorly fitted or top-dose-only effect, or another doubt; inactive = no such curve, though single readings can be large; an effect the other way counts as inactive or inconclusive.

Tests used:
[1] = molecular target: Cellular tumor antigen p53 (Homo sapiens) (UniProt P04637); assay: Primary qHTS for small molecule compounds that upregulate eGFP-tagged delta133p53alpha (in N-terminal) cells. (AID 2060322); conditions: NCI-H358 eGFP-delta133p53alpha fluorescence, 24 h; activation: hits give high values;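 also: cells pre-induced with doxycycline then dosed without doxycycline; series mostly up to about 56 µM; 0% = DMSO vehicle and 100% = reference activator; nearly all actives have a fitted effect of over 75% in size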
Chain of Cellular tumor antigen p53 (Homo sapiens) (P04637 whole entry, looked up): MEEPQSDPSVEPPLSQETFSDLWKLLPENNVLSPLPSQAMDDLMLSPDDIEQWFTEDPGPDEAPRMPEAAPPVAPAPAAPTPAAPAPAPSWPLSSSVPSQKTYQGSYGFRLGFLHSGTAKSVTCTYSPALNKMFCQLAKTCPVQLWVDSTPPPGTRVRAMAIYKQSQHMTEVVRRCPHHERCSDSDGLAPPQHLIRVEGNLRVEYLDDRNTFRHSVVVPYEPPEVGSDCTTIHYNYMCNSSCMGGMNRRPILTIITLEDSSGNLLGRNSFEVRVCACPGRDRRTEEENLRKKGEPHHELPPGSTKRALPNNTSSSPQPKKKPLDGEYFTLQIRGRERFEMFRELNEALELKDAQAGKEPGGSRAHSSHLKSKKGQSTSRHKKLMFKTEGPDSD
Summary of the method: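 NCI-H358 cells pre-induced 24 h with 10 ng/ml doxycycline for eGFP-delta133p53alpha, plated dox-free and exposed 24 h at 37C to titrated compounds. Fixed, Hoechst-stained; gated GFP peak intensity by laser scanning cytometry, normalized to DMSO (0%) and 57.5 uM 5-azacytidine (100%).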

[2] = molecular target: Aldehyde dehydrogenase, mitochondrial (Homo sapiens) (UniProt P05091); assay: qHTS for Inhibitors of the Aldehyde Dehydrogenase Family (ALDH2) Primary screen (AID 2061308);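 also: plate controls were vehicle for no effect and reference inhibitor for full effect; nearly all actives have a fitted effect of over 55% in size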
[3] = molecular target: Retinaldehyde dehydrogenase 3 (Homo sapiens) (UniProt P47895); assay: qHTS for Inhibitors of the Aldehyde Dehydrogenase Family (ALDH1A3) Primary screen (AID 2061315);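 also: plate controls were DMSO vehicle for no effect and reference inhibitor for full effect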

O=C(OCc1ccccc1O[C@@H]1O[C@H](CO)[C@@H](O)[C@H](O)[C@H]1O)C1(O)C=CCCC1O (some centres not stated)
inactive: activation [1] -2.29% | Potency [2] | Potency [3]

CC1(C)CC2=C3C=CC4C5(C)CCC(O)C(C)(C)C5CCC4(C)C3(C)CCC2(C)C(O)C1 (configuration not stated)
inactive: activation [1] -8.04% | Potency [2] | Potency [3]

COC(=O)CC(C)(O)CC(=O)OCc1ccc(O[C@@H]2O[C@H](CO)[C@@H](O)[C@H](O)[C@H]2O)cc1 (some centres not stated)
inactive: activation [1] -5.34% | Potency [2] | Potency [3]

O=C1Nc2ccccc2C(O)(c2ccccc2)C1O (configuration not stated)
inactive: activation [1] 0.763% | Potency [2] | Potency [3]

COc1cc(/C=C/CO)ccc1O[C@@H]1O[C@H](CO)[C@@H](O)[C@H](O)[C@H]1O
inactive: activation [1] -6.25% | Potency [2] | Potency [3]

O=C(O)/C=C/c1ccc(O[C@@H]2O[C@H](CO)[C@@H](O)[C@H](O)[C@H]2O)cc1
inactive: activation [1] -3.82% | Potency [2] | Potency [3]

CCC(CC)(NC(=O)C(C)C)C(=O)N[C@@H](CCCN=C(N)N)C(=O)NC1(C(=O)NC(c2ccc(F)cc2)c2ccc(F)cc2)CCCC1
inactive: activation [1] -15.7% | Potency [2] | Potency [3]

C=CCc1ccc(O[C@@H]2O[C@H](CO[C@@H]3O[C@@H](C)[C@H](O)[C@@H](O)[C@H]3O)[C@@H](O)[C@H](O)[C@H]2O)cc1
inactive: activation [1] 3.57% | Potency [2] | Potency [3]

C=CC(C)(CC/C=C(\C)CC/C=C(\C)CC(O)/C=C(\C)C(=O)O)O[C@@H]1O[C@H](CO)[C@@H](O)[C@H](O)[C@H]1O[C@@H]1O[C@H](CO)[C@@H](O)[C@H](O)[C@H]1O (some centres not stated)
inactive: activation [1] -12.2% | Potency [2] | Potency [3]
